Assay outcomes deposited in PubChem BioAssay by several laboratories.
AI-2 QS modul: modulators of Vibrio harveyi AI-2 quorum sensing system | AID 2094 | Vibrio harveyi JMH597 AI-2 luminescence/OD600 ratio, 9 h; stronger effect = lower value; strain lacks LuxN and CqsS sensors; 0 = neutral-control median | activity change, % at 7.5 µM | actives 0.4% (n = 300,000); in the data active means activity change below about -75%, passing the limit was not always enough;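 further: luminescence divided by OD600 gain over 9 h not by final OD600 alone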
ALR inh: inhibitors of human sulfhydryl oxidase ALR; P55789; actives 3.8% (n = 290,000); inhibition, % (no concentration beside the values); purified ALR, DTT oxidation, H2O2 HRP-luminol luminescence;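 active means mean replicate inhibition above about 79%, with every replicate also reaching it, limit read from the data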
Target sequence (P55789 whole entry, looked up): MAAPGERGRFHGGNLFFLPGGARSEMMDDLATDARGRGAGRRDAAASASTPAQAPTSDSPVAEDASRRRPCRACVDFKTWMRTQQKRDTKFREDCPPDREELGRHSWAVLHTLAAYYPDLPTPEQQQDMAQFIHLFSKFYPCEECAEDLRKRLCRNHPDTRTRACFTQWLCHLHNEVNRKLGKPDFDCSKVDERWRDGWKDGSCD
CHT allo act: allosterically activates the human high affinity choline transporter. actives 0.49% (n = 310,000). CHT-expressing cells, membrane potential dye, choline EC20; stronger effect = higher value; LV-AA mutant CHT in HEK293 cells. AID 488977. B-score at 10 µM;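 active means initial fluorescence not abnormally high and integrated response B-score, plate-corrected, over 3 SD above library mean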
PREPL inhibitor: human PREPL enzyme inhibition; recombinant PREPL, fluorescence polarization activity-based probe; inhibition, % at 5.96 µM; actives 0.68% (n = 320,000);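 further: 0% = enzyme with DMSO and 100% = wells lacking enzyme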
CHT block: inhibitors of human choline transporter CHT | Q9GZV3 | CHT-expressing cells, membrane potential dye, choline response; stronger effect = lower value | B-score at 10 µM | actives 0.86% (n = 310,000);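 active means B-score over 3 SD under the library average, and starting fluorescence ratio not unusually high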;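 further: choline stimulus applied at its EC90 after an EC20 pre-addition; B-score computed on integrated fluorescence ratio after choline addition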
PREPL confirm: human PREPL inhibition, confirmation; inhibition, % at 5.96 µM; actives 67% (n = 2,000); shares compounds with PREPL inhibitor; AID 2803; recombinant PREPL, fluorescence polarization activity probe;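 further: 0% = protein with DMSO and 100% = wells lacking protein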
* marks the source's active call; other numbers are inactive results; ! = not active in a repeat. Sampled rows, rich in hits. Any-hit rate of the full collection: about 5%. Unless noted, no stated cut-off is given here; in the data, active means inhibition above about 43%; inactive means the rest.

Screening COc1ccccc1C(=O)NC(=O)COC(=O)c1ccc([N+](=O)[O-])cc1 returned AI-2 QS modul 51, ALR inh 15, CHT allo act inactive, PREPL inhibitor 7 and CHT block inactive.
Screening O=c1nc(-c2ccccc2)c(-c2ccccc2)n[nH]1 returned AI-2 QS modul 14, ALR inh 1, CHT allo act inactive and CHT block inactive.
Screening Cc1cc(N/N=C/c2ccc(O)cc2)c2cccc(C)c2n1 returned AI-2 QS modul 1, ALR inh 100*, CHT allo act inactive, PREPL inhibitor 59*, CHT block inactive and PREPL confirm 56*.
c1ccc(N2CCN(c3nc(NCc4ccco4)c4ccccc4n3)CC2)cc1 was read as AI-2 QS modul 5, ALR inh 19, CHT allo act inactive, PREPL inhibitor 56*, CHT block inactive and PREPL confirm 56*.
`CC(=O)c1ccc(S(=O)(=O)Nc2ccc(N3CCOCC3)cc2)cc1` gave AI-2 QS modul 24, ALR inh 34, CHT allo act inactive, PREPL inhibitor 1 and CHT block inactive.
COCCCn1c(SCCc2ccccc2)nc2cc(OC)c(OC)cc2c1=N was read as AI-2 QS modul -1, ALR inh 2, CHT allo act inactive, PREPL inhibitor 46*, CHT block inactive and PREPL confirm 42.
For OC(CNC1CCCC1)COCCOc1ccc(Br)cc1 (stereo unspecified) the results were AI-2 QS modul 13, ALR inh -2, CHT allo act inactive, PREPL inhibitor 46*, CHT block inactive and PREPL confirm 35.
Cc1ccc(C(=O)N/C(=C\c2ccco2)C(=O)N2CCOCC2)cc1C was read as AI-2 QS modul 22, ALR inh 1, CHT allo act inactive, PREPL inhibitor 11 and CHT block inactive.
COc1cc(-c2nc3c[n+](CC(=O)c4ccccc4)ccc3n2C)cc(OC)c1OC was read as AI-2 QS modul -5, CHT allo act inactive, PREPL inhibitor 53*, CHT block inactive and PREPL confirm 21.
COc1cccc(NC(=O)CN(C)C(=O)Cn2cnc3ccccc3c2=O)c1 was read as AI-2 QS modul -3, ALR inh -10, CHT allo act inactive, PREPL inhibitor -4 and CHT block inactive.
Nc1cc(N)cc(-c2nc3ccccc3o2)c1 was read as AI-2 QS modul 23, ALR inh -324, CHT allo act inactive, PREPL inhibitor 55*, CHT block inactive and PREPL confirm 34.
CN(C)c1ccc(C(O)P(=O)(OCc2ccccc2)c2ccc(N(C)C)cc2)cc1 (stereo unspecified) was read as AI-2 QS modul 0, ALR inh 16, CHT allo act inactive, PREPL inhibitor 51*, CHT block inactive and PREPL confirm 53*.
Screening COc1ccc(-c2c[n+]3c4n2CCCCC4=C(c2ccccc2)C3)cc1 returned AI-2 QS modul 33, CHT allo act inactive, PREPL inhibitor 54*, CHT block inactive and PREPL confirm 38.
COc1ccc(Nc2nc(N)nc(CN3CCc4ccccc4C3)n2)cc1 was read as AI-2 QS modul 23, ALR inh -7, CHT allo act inactive, PREPL inhibitor 43*, CHT block inactive and PREPL confirm 33.
For NC(=O)C1CCN(c2nc(-c3ccccc3C(F)(F)F)cs2)CC1 the results were ALR inh 14 and PREPL inhibitor 12.
Screening CNC(=O)c1ccc(-c2sc3nc(N4CCOCC4)c4c(c3c2N)CCCC4)o1 returned AI-2 QS modul 14, CHT allo act inactive, PREPL inhibitor 48*, CHT block inactive and PREPL confirm 32.
`O=C(N/N=C/c1ccc([N+](=O)[O-])cc1)c1cc(-c2ccc3c(c2)OCO3)n[nH]1` gave AI-2 QS modul 20, ALR inh 0, CHT allo act inactive, PREPL inhibitor 5 and CHT block inactive.
`O=C1c2ccccc2-c2onc3ccc(NCc4ccco4)c1c23` gave AI-2 QS modul 7, CHT allo act inactive, PREPL inhibitor 82*, CHT block inactive and PREPL confirm 106*.
For O=C(COC(=O)c1ccc(C(F)(F)F)cc1)Nc1cccc(S(=O)(=O)NC2=NCCCCC2)c1 the results were ALR inh 4, PREPL inhibitor 46* and PREPL confirm 42.
CC(=O)Nc1ccc(S(=O)(=O)NC2=C(N3CCN(c4ccc(F)cc4)CC3)C(=O)c3ccccc3C2=O)cc1 was read as AI-2 QS modul 4, ALR inh -14, CHT allo act inactive, PREPL inhibitor 59*, CHT block inactive and PREPL confirm 74*.
For CCN1C(=O)CC(c2ccccc2)N(C2CCCC2)c2nc(Nc3ccc(C(=O)NC4CCN(C)CC4)cc3OC)ncc21 (stereo unspecified) the results were ALR inh -1, PREPL inhibitor 48* and PREPL confirm 50*.
Screening Cc1cc(C)c(S(N)(=O)=O)c(C)c1N(C)S(=O)(=O)c1ccc(Cl)cc1 returned AI-2 QS modul 43, ALR inh 2, CHT allo act inactive, PREPL inhibitor -2 and CHT block inactive.
`COc1ccc(Cl)cc1NC(=O)CN(C)C(=O)CCNC(=O)c1ccccc1OC` gave ALR inh -1 and PREPL inhibitor 7.
O=C(NCCNc1ccc2ccccc2c1)c1cccn2c(=O)c3sccc3nc12 was read as AI-2 QS modul 19, CHT allo act inactive, PREPL inhibitor 51*, CHT block inactive and PREPL confirm 41.
O=C(C[C@@H]1C/C=C\C[C@H](Cc2ccc(F)cc2)C(=O)OC[C@H]2CCCN2C1=O)N[C@H](CO)Cc1ccccc1 was read as ALR inh 1, PREPL inhibitor 46* and PREPL confirm 43.
Screening Clc1ccc2nc(-c3ccccn3)c(Nc3ccc4c(c3)OCO4)n2c1 returned AI-2 QS modul 7, ALR inh 33, CHT allo act inactive, PREPL inhibitor 67*, CHT block inactive and PREPL confirm 54*.
CN1CCN(C(CNS(=O)(=O)c2ccc(Br)cc2)c2ccc3c(c2)OCO3)CC1 (stereo unspecified) was read as AI-2 QS modul 19, ALR inh -2, CHT allo act inactive, PREPL inhibitor -33 and CHT block inactive.
For Cc1ccc(/C=N/NC(=O)c2ccncc2)cc1 the results were AI-2 QS modul 38, ALR inh 1, CHT allo act inactive, PREPL inhibitor 11 and CHT block inactive.
